HT1080-NT tox: qHTS for induction of synthetic lethality in tumor cells producing 2HG: qHTS for the HT-1080-NT fibrosarcoma cell line. Potency, µM (titrated, usually from 46.1 µM), without a hit: at the top dose activity, negative = less viability, usual class: cytotoxic. actives 1.6% (n = 360,000). HT-1080-NT fibrosarcoma viability, CellTiter-Glo ATP luminescence, 48 h. AID 686970, 2013;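 also: NT is the 2HG producing partner of a matched IDH1 knockdown line; 0% = DMSO-treated cells and -100% = media-only wells without cells; nearly all actives have a fitted effect of over 55% in size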
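Read-out is CellTiter-Glo luminescence after 10 minutes at room temperature, following 48 hours' compound treatment of HT-1080-NT cells (750 cells/well, RPMI, 5% FBS, 37 degrees C).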
HT1080 IDH1KD tx: qHTS for induction of synthetic lethality in tumor cells producing 2HG: qHTS for the HT-1080-IDH1KD cell line; actives 2% (n = 360,000); HT-1080 IDH1 knockdown viability, ATP luminescence, 48 h; Potency, µM (doses to about 46.1 µM), without a hit: at the highest dose activity, negative = toxicity, actives largely listed as cytotoxic;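 also: 0% = DMSO wells and -100% = cell-free medium wells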
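Knockdown cells (IDH1KD HT-1080) received compounds 2 h after plating at 750 cells/well and were kept 48 h at 37 °C in 5% FBS RPMI. A CellTiter-Glo luminescence read gave % activity for curve fitting.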
KB-V1 cytotox: qHTS assay for MDR1-selective chemotherapeutics: Primary screen using the drug-selected MDR subline cells KB-V1. Potency, µM (doses to about 46.1 µM), hits mostly cytotoxic. AID 1347076, 2019. actives 3.4% (n = 400,000). KB-V1 MDR cells viability, CellTiter-Glo, 72 h; also: nearly all actives have a fitted effect of over 60% in size
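KB-V1, DMEM (no phenol red) + 10% FBS; cpd pin-transferred, titration series; 72 h, 37 degrees C; CellTiter-Glo, luminescence. Data normalized, curve-fit.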
DT40 TDP1 CPT: qHTS for Inhibitors of human tyrosyl-DNA phosphodiesterase 1 (TDP1): qHTS in cells in presence of CPT. AID 686979, 2013. chicken DT40 Tdp1-/-;hTDP1 cells + 20 nM CPT, ATP luminescence, 48 h. actives 12% (n = 420,000). Potency, µM (top dose mostly 46.2 µM), for the others: top-dose activity change, negative = growth inhibition, hits mostly inhibitors; also: nearly all actives have a fitted effect of over 55% in size
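Cell growth measured by CellTiter-Glo luminescence after a minimum 48 h, 37 C compound exposure with 20 nM CPT in Tdp1-knockout DT40 cells stably expressing hTDP1, seeded 400/well; qHTS titration format.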
KB-3-1 tox: qHTS assay for MDR1-selective chemotherapeutics: Primary screen using the parental adenocarcinoma cell KB-3-1 | Potency, µM (series often up to 46.1 µM), actives largely listed as cytotoxic | actives 1.4% (n = 400,000) | KB-3-1 viability, CellTiter-Glo ATP luminescence, 72 h; also: nearly all actives have a fitted effect of over 60% in size
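Screening of KB-3-1 cells (DMEM, 10% FBS, phenol-red free) ran from lowest to highest compound concentration; after 72 h at 37 °C viability was read luminescently and curves fitted.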
DT40 TDP1 no CPT: qHTS for Inhibitors of human tyrosyl-DNA phosphodiesterase 1 (TDP1): qHTS in cells in absence of CPT. DT40 Tdp1-/- hTDP1 cells, no CPT, ATP luminescence, 48 h. Potency, µM (doses to about 46.2 µM), inactives show at the highest dose activity change, negative = growth inhibition, actives largely listed as inhibitors. actives 15% (n = 420,000). AID 686978, 2013; also: nearly all actives have a fitted effect of over 55% in size
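A cellular qHTS used chicken DT40 cells lacking endogenous Tdp1 but carrying stably transfected human TDP1. Compounds were applied without camptothecin, and cell growth kinetics were judged by ATP-dependent luminescence after ≥48 hr.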
An asterisk follows results filed as active; i = inactive; ? = inconclusive; nt = no result given; [ ] = dose if it differs, or a comment. Sampled rows, rich in hits. Any-hit rate of the full collection: about 19%. Calls follow the shape of the dose curve; as a rule, active = well fitted curve in the direction sought with a large enough effect; inconclusive = small, poorly fitted or top-dose-only effect, or another doubt; inactive = no such curve, though single readings can be large; an effect the other way counts as inactive or inconclusive. Unless noted, % is scaled to controls: 0 for no effect and ±100 for the full control effect; potency is read from the fitted curve at half-maximal effect.

SMILES	HT1080-NT tox	HT1080 IDH1KD tx	KB-V1 cytotox	DT40 TDP1 CPT	KB-3-1 tox	DT40 TDP1 no CPT
Cc1ccc(C(C(=O)NC2CCCCC2)N(Cc2cccnc2)C(=O)c2csnn2)cc1 (stereo not drawn)	1%	0%	i	-7%	i	-22%
COC(=O)CSc1nc2cc(C)ccc2cc1C#N	?	9%	i	18µM*	i	16µM*
COc1ccc(C(C(=O)NC(C)(C)C)n2c(=O)c(-c3cc4ccccc4[nH]3)nc3ccccc32)cc1 (stereo not drawn)	-25%	?	?	?	?	?
CC(=Nc1ccccc1)C1=C(O)C(Cc2ccc(F)cc2)NC1=O (stereo not drawn)	2.6µM*	2.6µM*	?	1µM*	1.8µM*	1.2µM*
O=C(OCc1cn(Cc2ccccc2)nn1)c1ccccc1	0%	-1%	i	-3%	i	-3%
CC(C)(C)c1ccc(Cn2c(=O)cnc3ccccc32)cc1	9.2µM*	7.3µM*	?	16µM*	?	16µM*
O=C(C1=C[C@H](C2CCCCC2)C[C@H](OCCCCO)O1)N1CCN(Cc2ccccc2)CC1	-1%	5%	i	21µM*	i	?
COc1cccc(-n2cnc3sc(C)c(C)c3c2=O)c1	-1%	-1%	21µM*	-6%	i	-10%
COc1ccc(OC)c(S(=O)(=O)N2CCN(Cc3nc4ccc(C)cc4o3)CC2)c1	nt	nt	i	?	i	-11%
COc1cc(C[C@@H]2C(=O)OC[C@H]2Cc2ccc(OC)c(OC)c2)ccc1O	0%	-10%	i	2.3µM*	i	2.6µM*
CCc1[nH]nc(C(=O)N2CCCC(CCC(=O)N3CCN(c4ccccn4)CC3)C2)c1C (stereo not drawn)	-2%	-22%	i	0%	i	-29%
COC(=O)C12OCC34C(CC5C(C)=C(O)C(=O)CC5(C)C3C(O)C1O)OC(=O)C(OC(=O)C=C(C)C)C24 (stereo not drawn)	-26%	0.037µM*	7.3µM*	0.065µM*	0.21µM*	0.15µM*
COc1ccc(CN2CCN(c3ncnc4sc5c(c34)CC(C)CC5)CC2)cc1F (stereo not drawn)	nt	nt	i	15µM*	i	6.5µM*
COc1ccc2ccc(OC)c(/C=N/n3cnnc3)c2c1	-20%	-7%	i	0%	i	?
COc1ccc(Cl)cc1NC(=O)c1noc2c1CCCC2	0%	-1%	i	-11%	i	-3%
O=C(Cc1ccccc1)N(Cc1cccnc1)c1nc2ccc(F)cc2s1	nt	nt	nt	?	nt	-7%
O=C(CC[C@H]1O[C@@H](n2ccc(=O)[nH]c2=O)[C@H](O)[C@@H]1O)N[C@H](Cc1ccccc1)C(=O)NC1CCCCC1	?	6%	i	3%	i	1%
COc1cc(OC)cc(C(=O)NCC2Cc3cccc(-c4nc(C)cnc4C)c3O2)c1 (stereo not drawn)	nt	nt	nt	-3%[9.04 µM]	nt	-13%
Cc1c(NS(=O)(=O)c2cc(C(=O)NCc3ccco3)cc(Cl)c2Cl)c(=O)n(-c2ccccc2)n1C	4%	10%	i	-19%	i	?
O=C(Nc1cc(S(=O)(=O)N2CCOCC2)ccc1Cl)c1ccc(=O)[nH]c1	4%	4%	i	15%	i	-19%
COCCN(Cc1ccccc1)C(=O)c1ccc2c(=O)n3c(nc2c1)CCC3	17%	9%	i	-2%	i	2%
C=CCOc1c(Cl)cc(CNc2ccc(N(C)C)cc2)cc1OC	-15%[9.24 µM]	16µM*	5.2µM*	6.5µM*	?	6.5µM*
CC(=O)N1c2c(cc(Br)cc2S(=O)(=O)N2CCN(c3ccccc3)CC2)CC1C (stereo not drawn)	nt	nt	i	23µM*	i	16µM*
COc1ccc(CN(C(=O)CN2C(=O)c3ccccc3S2(=O)=O)C(C(=O)NCC2CCCO2)c2ccco2)cc1 (stereo not drawn)	13%	12%	i	-16%	i	-4%
CCOC(=O)N1CCN(Cc2cn[nH]c2-c2cccc3ccccc23)CC1	0%	6%	?	-27%	i	?
SMILES	HT1080-NT tox	HT1080 IDH1KD tx	KB-V1 cytotox	DT40 TDP1 CPT	KB-3-1 tox	DT40 TDP1 no CPT
O=C(NCC(c1ccco1)N1CCCC1)c1ccc(Cl)cc1 (stereo not drawn)	4%	9%	i	-7%	i	-5%
Cc1ccc(S(=O)(=O)NC(C)(C)CSc2nnc(Nc3ccccc3)s2)cc1	-12%	-19%	?	23µM*	i	?
CC(=O)N1CCN(c2nc(C)nc3sc4c(c23)CCC(C)C4)CC1 (stereo not drawn)	-11%	-7%	i	-20%	i	-22%
c1ccc(N2CCN(c3ncnc4sc5c(c34)CCC5)CC2)cc1	-10%	-7%	?	21µM*	?	21µM*
Cc1nn2c(=O)cc(COC(=O)c3ccccc3NC(=O)C(C)C)nc2s1	nt	nt	nt	?	nt	12µM*
COc1ccc(NC(=O)c2ccc(-c3c(C)noc3C)c3ccoc23)cc1	-18%	0%	i	?	i	?
Cc1nc(Nc2cccc(Cl)c2)c2oc3ccccc3c2n1	-26%	?	i	16µM*	i	21µM*
COc1ccc(NC(=O)COC(=O)c2cc3c(s2)CCC3)cc1	-2%	3%	i	16µM*	i	?
COc1cccc2oc3ccc(C#CC4(N)CCCCC4)cc3c(=O)c12	-1%	-6%	?	7.3µM*	i	3.7µM*
NC(=O)c1sc2nc(-c3ccccc3)ccc2c1N	27%	24%	5.8µM*	18%	?	5%
O=C(Nc1nc2ccccc2s1)c1ccc([N+](=O)[O-])o1	?	-14%	?	15µM*	?	8.2µM*
CC1(C)Cc2ccccc2-c2nnc(-c3ccco3)n21	11%	0%	i	-16%	i	-13%
